Six sequences from the supplement of paper PMC6555819 can be followed below.

Common to all, as to assay: PBM binding z-score (relative to random genomic background probes); higher = stronger binding; sequences stand for … in GC…GCGATTGACAGCGTAGAATGAAGG
Experiment [1] has as its system FXR:RXRa (NR concentration 270 nM, RXRa partner concentration 90 nM). In short, it runs like this:
(§1)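 On custom Agilent 4×180K arrays, double-stranded probes with 34-nt variable regions carried direct-repeat seeds, single-nucleotide variants, half-site ablations or random human genomic background. Ligand-free nuclear receptor dimers were applied for 1 h, and binding was read with antibodies against each partner (one per run). Binding z-scores come from regression-normalized fluorescence, with the random background probes as reference.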

Experiment [2] concerns LXRa:RXRa (NR concentration 270 nM, RXRa partner concentration 90 nM). In short, it runs like this:
as §1

Experiment [3] concerns LXRa homodimer (NR concentration 270 nM). In short, it runs like this: as §1
Experiment [4] relates to LXRb:RXRa (NR concentration 270 nM, RXRa partner concentration 90 nM). In a few lines:
as §1

In experiment [5] the test system is LXRb homodimer (NR concentration 270 nM). In a few lines: as §1
In experiment [6] the test system is PPARa:RXRa (NR concentration 270 nM, RXRa partner concentration 90 nM). In a few lines:
as §1

Experiment [7] has as its system PPARg:RXRa (NR concentration 180 nM, RXRa partner concentration 90 nM). In short, it runs like this:
as §1

Experiment [8] concerns PPARg:RXRa 270nM:90nM, anti-RXR (NR concentration 270 nM, RXRa partner concentration 90 nM). In a few lines: as §1
In experiment [9] the test system is PPARg:RXRa 30nM:10nM, anti-RXR (NR concentration 30 nM, RXRa partner concentration 10 nM). In a few lines:
as §1

Experiment [10] has as its system PPARg:RXRa 90nM:30nM, anti-RXR (NR concentration 90 nM, RXRa partner concentration 30 nM). In short, it runs like this:
as §1

Experiment [11] relates to PPARg:RXRa DBDmut IVT, anti-RXR (DBD mutation: RXRa K156A/R161A, NR concentration 270 nM, RXRa partner concentration 90 nM). In short, it runs like this:
as §1

Experiment [12] has as its system PPARg:RXRa IVT, anti-PPARg (NR concentration 270 nM, RXRa partner concentration 90 nM). In a few lines: as §1
For experiment [13], the system named is PPARg DBDmut:RXRa IVT, anti-PPARg (DBD mutation: PPARg1 K132A/R137A, NR concentration 270 nM, RXRa partner concentration 90 nM). In a few lines:
as §1

The subject of experiment [14] is PPARg DBDmut IVT, anti-PPARg (DBD mutation: PPARg1 K132A/R137A, NR concentration 270 nM). In a few lines:
as §1

In experiment [15] the test system is PPARg homodimer (NR concentration 180 nM). In a few lines: as §1
Experiment [16] has as its system PXR:RXRa (NR concentration 270 nM, RXRa partner concentration 90 nM). In short, it runs like this: as §1
Experiment [17] concerns PXR homodimer (NR concentration 270 nM). In short, it runs like this:
as §1

Experiment [18] concerns RARa:RXR (NR concentration 270 nM, RXRa partner concentration 90 nM). In short, it runs like this: as §1
For experiment [19], the system named is RARa homodimer (NR concentration 270 nM). In a few lines: as §1
Experiment [20] deals with RARb:RXRa (NR concentration 270 nM, RXRa partner concentration 90 nM). In short, it runs like this:
as §1

With GCGACTGGGGCAAAGCAGGTTACCATCAGGTTGG, the PBM binding z-score in [1] is 0.219; in [2], 0.0244; in [3] it was -0.624; in [4] it was 0.0908; in experiment [5], -1.13; in experiment [6], 1.24. For the same sequence, the PBM binding z-score in experiment [7] is 0.987; in experiment [8] it was 1.13; in [9], -0.557; in experiment [10] it was 0.405; in experiment [11], 3.88; in [12] it was 3.6. Besides, the PBM binding z-score in [13] was -0.221; in experiment [14] it was -0.906; in experiment [15], 0.147; in experiment [16] it was 0.343; in experiment [17] it was -0.136; in experiment [18] it was 0.899. The PBM binding z-score was -1.19 in experiment [19] and 0.889 in experiment [20].
On to CCAGACAGGTGAAAGGTAGCTCAGTCTGGTACGC, for which the PBM binding z-score in experiment [1] is 0.0731; in [2], -0.0262; in experiment [3], -0.504; in [4], 0.0215; in experiment [5] it was -1.1; in [6] it was 2.23. In addition, the PBM binding z-score was found to be 3.22 in [7]; 4.68 in experiment [8]; 2.78 in experiment [9]; 4.9 in experiment [10]; 2.97 in [11]; 1.52 in experiment [12]. Also, the PBM binding z-score in experiment [13] is -1.06; in experiment [14] it was -0.199; in experiment [15], 0.596; in [16] it was -0.0966; in [17], -0.482; in experiment [18] it was 0.905. Also, the PBM binding z-score is -0.063 in experiment [19] and 0.738 in [20].
Regarding ATATGTAGGTTAAGGGTTATTCAGGTTGGTTCGC, the PBM binding z-score in experiment [1] is 2.31; in experiment [2] it was 3.16; in [3] it was 1.3; in [4] it was 2.8; in experiment [5], 1.11; in experiment [6], 5.82. Moreover, the PBM binding z-score came out at 10.4 in experiment [7]; 8.81 in experiment [8]; 8.91 in experiment [9]; 9.75 in [10]; 7.57 in [11]; 7.51 in experiment [12]. In addition, the PBM binding z-score worked out at 3.47 in experiment [13]; 3.04 in [14]; 2.78 in experiment [15]; 2.84 in [16]; 1.6 in [17]; 2.88 in experiment [18]. The results for the PBM binding z-score in [19] and in experiment [20] were 2.39 and 1.88, respectively.
GCTCGGAGGACAACGTCAGAGCTTTGTCCGTAGA: the PBM binding z-score in experiment [1] is -0.816; in experiment [2] it was -1.18; in [3], -1; in [4] it was -1.15; in experiment [5] it was -1.11; in experiment [6], -0.78. In addition, the PBM binding z-score in [7] was -0.651; in experiment [8], -1.1; in experiment [9], -1.29; in experiment [10] it was -1.22; in experiment [11] it was -0.91; in [12] it was -0.67. The PBM binding z-score in [13] is -2; in experiment [14], -1.23; in experiment [15], -2.11; in experiment [16], -0.976; in experiment [17], -1.16; in experiment [18], -1.29. In addition, the PBM binding z-score in experiment [19] is -1.57; in experiment [20] it was 0.852.
CCTACTGGGCCATTCAGAGGCCATTGATCATATG: the PBM binding z-score is -0.101 in experiment [1]; -0.261 in [2]; -0.0422 in [3]; -0.326 in experiment [4]; -0.546 in experiment [5]; 0.543 in [6]. For the same sequence, the PBM binding z-score in [7] was 0.541; in experiment [8] it was 0.6; in experiment [9], -0.265; in [10] it was 0.287; in experiment [11], 4.1; in experiment [12] it was 3.43. Besides, the PBM binding z-score was -0.542 in [13]; -0.403 in experiment [14]; 0.212 in [15]; -0.174 in experiment [16]; -0.0574 in experiment [17]; -0.153 in experiment [18]. The PBM binding z-score in experiment [19] was -0.498; in experiment [20], 0.712.
In the case of ACAGACAGGTGAGTGAAGGTAATTCAGCTGGACG, the PBM binding z-score in experiment [1] was 0.214; in [2], 0.102; in experiment [3], -0.0483; in [4] it was -0.196; in experiment [5], -0.576; in experiment [6], -0.0438. For the same sequence, the PBM binding z-score in experiment [7] was 0.499; in experiment [8], 0.152; in [9] it was -0.212; in experiment [10], -0.193; in [11] it was 0.0687; in experiment [12], 0.119. Besides, the PBM binding z-score was 0.248 in experiment [13]; -0.584 in experiment [14]; -0.206 in experiment [15]; -0.2 in experiment [16]; -0.191 in experiment [17]; -9.88e-05 in experiment [18]. In addition, the PBM binding z-score is -0.0883 in experiment [19] and 0.49 in experiment [20].
